Results from PubChem BioAssay.
Calls of active or inactive are those of the source.

Legend:
[1] = anti-His antibody binders, primary screen, artefact control for SMM control protein annotation, biochemical, small-molecule microarray, 635 nm fluorescence (AID 1128); conditions: anti-His Alexa647 antibody binding, higher = more signal;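 also: score merges feature fluorescence with signal-to-noise for each printed compound spot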
[2] = tested on: Human papillomavirus type 1a E7 protein (residues 1-88); assay: HPV1a E7 small-molecule binders, primary screen, biochemical, small-molecule microarray, residues 1-88, 635 nm (AID 1129); conditions: small-molecule microarray binding, fluorescence 635 nm; higher = more signal
[3] = molecular target: Focal adhesion kinase 1 (Homo sapiens) (UniProt Q05397); assay: small-molecule microarray binders of FAK, primary screen, biochemical, 635/667 nm fluorescence, BSA, DTT (AID 1130); conditions: PTK2 binding, 635 nm fluorescence, higher = more signal;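 also: composite of spot emission at 667 nm and signal to noise over triplicate slides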
[4] = tested on: Fibrinogen (Alexa647-labelled); assay: fibrinogen binders on compound microarrays, profiling panel, artefact control for SMM control-protein annotation, biochemical, small-molecule microarray, 635/667 nm fluorescence (AID 1131); conditions: fibrinogen-A647 binding fluorescence, higher = more signal;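 also: z-score merges 667 nm fluorescence with per-spot signal-to-noise over triplicate slides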
[5] = molecular target: Follistatin (Homo sapiens) (UniProt P19883); assay: follistatin binders on small-molecule microarrays, primary screen, biochemical, small-molecule microarray, 635/667 nm fluorescence (AID 1132); conditions: FST binding, 635 nm fluorescence, higher = more signal
[6] = molecular target: Fibroblast growth factor 2 (Homo sapiens) (UniProt P09038); assay: FGF2 binders on small-molecule microarrays, primary screen, biochemical, small-molecule microarray, 635/667 nm fluorescence (AID 1133); conditions: small-molecule microarray binding, FGF2, fluorescence 635/667; higher = more signal
[7] = mitochondrial membrane potential change in A549 cells, profiling panel, cell-based, JC-1 fluorescence, basal, 24 h, 100 nL (AID 1138); conditions: higher = more signal;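 also: A549 lung adenocarcinoma cells under basal conditions with no added stimulus; test concentration not given here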
Lefty1 = Lefty1 binders on small-molecule microarrays, primary screen, biochemical, small-molecule microarray, 635/667 nm fluorescence (AID 1139); conditions: small-molecule microarray binding, fluorescence 635/667; higher = more signal
[8] = tested on: wheat germ agglutinin (Triticum aestivum), Alexa647-labelled; assay: wheat germ agglutinin binders on compound microarrays, profiling panel, artefact control for SMM control-protein annotation, biochemical, small-molecule microarray, 635/667 nm fluorescence (AID 1140); conditions: WGA-A647 binding, 635 nm fluorescence, higher = more signal;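 also: score merges 667 nm feature emission with signal to noise over triplicate slides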
[9] = molecular target: Luciferin 4-monooxygenase (Photinus pyralis) (UniProt P08659); assay: firefly luciferase enzyme inhibitors, primary screen, biochemical, luminescence, purified enzyme, 2006 set (AID 1141); conditions: SteadyGlo luminescence, 30 min, higher = more signal, called active from +8 up or from −8 down;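 also: cell-free assay with purified firefly luciferase at 100 ng per well in PBS; test concentration not given here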
Sequence of Luciferin 4-monooxygenase (Photinus pyralis) (P08659 whole entry, looked up): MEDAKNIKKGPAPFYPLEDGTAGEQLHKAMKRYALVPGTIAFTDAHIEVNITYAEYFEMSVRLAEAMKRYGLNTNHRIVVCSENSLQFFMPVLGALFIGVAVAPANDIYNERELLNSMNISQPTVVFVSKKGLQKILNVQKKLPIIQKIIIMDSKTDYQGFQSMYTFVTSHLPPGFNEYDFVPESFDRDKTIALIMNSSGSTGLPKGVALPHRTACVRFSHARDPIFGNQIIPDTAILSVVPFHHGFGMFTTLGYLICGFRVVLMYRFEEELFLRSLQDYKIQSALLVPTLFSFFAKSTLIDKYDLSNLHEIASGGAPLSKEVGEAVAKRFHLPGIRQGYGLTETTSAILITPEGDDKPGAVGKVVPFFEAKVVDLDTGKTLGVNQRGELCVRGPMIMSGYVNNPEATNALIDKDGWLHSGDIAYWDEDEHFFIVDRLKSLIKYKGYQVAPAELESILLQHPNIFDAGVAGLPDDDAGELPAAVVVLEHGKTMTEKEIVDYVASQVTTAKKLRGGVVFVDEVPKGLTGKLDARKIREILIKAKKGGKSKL

Sequence of Fibroblast growth factor 2 (Homo sapiens) (P09038 whole entry, looked up): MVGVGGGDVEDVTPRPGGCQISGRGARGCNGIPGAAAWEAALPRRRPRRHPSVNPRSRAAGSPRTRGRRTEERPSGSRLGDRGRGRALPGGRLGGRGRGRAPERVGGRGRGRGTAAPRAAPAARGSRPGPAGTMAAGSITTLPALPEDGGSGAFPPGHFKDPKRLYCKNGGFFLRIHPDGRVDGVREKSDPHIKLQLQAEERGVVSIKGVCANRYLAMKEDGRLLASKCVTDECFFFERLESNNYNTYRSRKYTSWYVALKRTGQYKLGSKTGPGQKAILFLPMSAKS
Sequence of Focal adhesion kinase 1 (Homo sapiens) (Q05397 whole entry, looked up): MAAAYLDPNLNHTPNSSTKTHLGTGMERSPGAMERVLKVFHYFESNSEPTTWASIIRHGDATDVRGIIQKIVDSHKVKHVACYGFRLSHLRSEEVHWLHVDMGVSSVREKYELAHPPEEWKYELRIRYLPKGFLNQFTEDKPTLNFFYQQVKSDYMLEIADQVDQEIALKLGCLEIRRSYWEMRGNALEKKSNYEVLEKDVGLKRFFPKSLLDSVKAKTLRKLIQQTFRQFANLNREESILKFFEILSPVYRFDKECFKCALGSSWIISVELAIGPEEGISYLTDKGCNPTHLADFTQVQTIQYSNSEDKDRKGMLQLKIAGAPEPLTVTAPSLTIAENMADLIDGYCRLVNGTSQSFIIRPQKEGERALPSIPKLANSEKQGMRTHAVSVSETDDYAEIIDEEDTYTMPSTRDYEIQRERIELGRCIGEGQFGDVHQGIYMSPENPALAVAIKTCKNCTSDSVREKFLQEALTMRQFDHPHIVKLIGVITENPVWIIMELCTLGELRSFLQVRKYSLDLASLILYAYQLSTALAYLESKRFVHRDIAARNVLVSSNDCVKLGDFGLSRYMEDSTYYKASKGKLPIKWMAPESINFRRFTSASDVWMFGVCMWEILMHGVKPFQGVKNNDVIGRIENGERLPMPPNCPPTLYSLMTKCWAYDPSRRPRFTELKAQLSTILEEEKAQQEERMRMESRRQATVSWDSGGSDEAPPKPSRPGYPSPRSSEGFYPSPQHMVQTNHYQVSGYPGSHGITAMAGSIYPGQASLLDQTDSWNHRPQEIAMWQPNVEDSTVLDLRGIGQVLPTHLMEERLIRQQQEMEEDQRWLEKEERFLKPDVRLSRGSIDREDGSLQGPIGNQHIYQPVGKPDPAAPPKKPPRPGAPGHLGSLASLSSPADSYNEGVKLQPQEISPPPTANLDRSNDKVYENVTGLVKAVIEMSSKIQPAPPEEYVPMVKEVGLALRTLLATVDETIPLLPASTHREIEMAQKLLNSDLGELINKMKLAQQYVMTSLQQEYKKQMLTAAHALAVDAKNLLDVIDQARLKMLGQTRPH
Sequence of Follistatin (Homo sapiens) (P19883 whole entry, looked up): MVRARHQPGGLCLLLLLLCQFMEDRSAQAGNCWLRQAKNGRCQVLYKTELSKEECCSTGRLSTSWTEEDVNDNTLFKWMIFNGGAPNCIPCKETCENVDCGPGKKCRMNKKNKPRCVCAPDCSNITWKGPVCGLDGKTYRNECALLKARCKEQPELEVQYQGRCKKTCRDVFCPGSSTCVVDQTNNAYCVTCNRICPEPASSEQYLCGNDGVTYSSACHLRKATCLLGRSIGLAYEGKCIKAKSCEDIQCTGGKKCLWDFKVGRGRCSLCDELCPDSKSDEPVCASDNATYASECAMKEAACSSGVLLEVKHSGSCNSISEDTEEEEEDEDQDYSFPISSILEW

| Structure (SMILES) | composite z-score [1] | composite z-score [2] | composite z-score [3] | composite z-score [4] | composite z-score [5] | composite z-score [6] | z-score [7] | composite z-score (Lefty1) | composite z-score [8] | z-score [9] |
| --- | --- | --- | --- | --- | --- | --- | --- | --- | --- | --- |
| CN1C(=O)C2C=CC(C(O)c3ccc(N(C)C)cc3)N(Nc3ccc([N+](=O)[O-])cc3[N+](=O)[O-])C2C1=O (stereo not given) | 1.54 | 1.23 | 0.171 | 1.01 | 1.26 | -0.0151 | 0.469 | -0.375 | 1.24 | -1.2 (inactive) |
| C=C(C(=O)CC[C@H](OC(=O)c1ccccc1-c1ccccc1C(=O)O)c1ccc(CO)o1)C(C)C | 2.61 | 0.0323 | 0.0321 | 0.531 | 1.27 | 1.46 | -0.528 | 1.04 | 0.0123 | -1.75 (inactive) |
| COc1cccc([C@H]2N[C@H](C(=O)O)CC[C@@H]2C)c1 | 0.184 | 0.335 | 0.163 | 0.363 | 0.0807 | -0.0305 | -0.14 | 0.223 | -0.208 | -0.128 (inactive) |
| CCCC=C(CCC)[C@@H](NC(=O)c1ccccc1)c1ccccc1 | -0.697 | 0.3 | 1.04 | -0.602 | -0.536 | -0.846 | -1.52 | -0.614 | -0.677 | 0.0419 (inactive) |
| C=CCC(OC(C)=O)[C@@H]1[C@@H](N(Cc2cccc3ccccc23)C(=O)c2ccc(C)cc2)c2cc(OCCCO)ccc2N1C(=O)c1ccc(-c2ccccc2)cc1 (stereo not given in full) | -0.215 | -0.0588 | -0.0095 | -0.5 | 0.679 | 0.26 | 2.6 | -0.0451 | -0.285 | -1.18 (inactive) |
| COC(=O)[C@@]1(Cc2ccc(OC)cc2)[C@H]2c3cc(C(=O)N(C)C)n(CCc4ccc(OC)c(Br)c4)c3C[C@H]2CN1C(=O)c1ccccc1 | 2.28 | 1.23 | 2.29 | 0.891 | 0.85 | -0.763 | 0.37 | -0.545 | 1.37 | 0.253 (inactive) |
| C=C(CCCC)C(=O)CC[C@@H](OC(C)=O)c1ccccc1OCCO | -0.848 | -0.806 | -0.523 | -1.75 | -0.245 | -0.508 | 0.846 | -0.0521 | -0.788 | -1.33 (inactive) |
| C#CCNC(/C=C/c1ccccc1)CO (stereo not given) | 0.638 | 0.355 | -0.0492 | 0.269 | 0.362 | 0.106 | -1.07 | 0.394 | -0.0687 | 0.835 (inactive) |
| Cc1ccc(N2C(=O)c3ccccc3[C@@H](C(=O)NCC(F)(F)F)[C@@H]2c2ccc(CO)cc2)nc1 | -1.37 | -2.06 | -0.589 | -1.4 | -2.06 | -0.59 | -0.913 | -3.17 | -0.925 | -0.642 (inactive) |
| CC(C)NC(=O)[C@@]1(Cc2ccccc2I)c2ccccc2C(=O)N(C2CCCCC2)[C@H]1c1ccc(CO)cc1 | 2.52 | 1.24 | 0.628 | 0.991 | 1.17 | 0.148 | -0.105 | 0.227 | 0.916 | 0.95 (inactive) |
| CC(C)[Si]1(C(C)C)OCc2cc(C3CC3)nc(-c3ccccc3)c21 | -1.42 | -0.722 | -0.294 | -0.742 | 0.441 | -0.5 | 0.325 | -0.165 | -0.625 | -0.525 (inactive) |
| C=C(C)[C@@H]1CC=C(C(O)C2C=CC3C(=O)NC(=O)C3N2Nc2ccccn2)CC1 (stereo not given in full) | 2.31 | 1.15 | -0.167 | 1.02 | 1.58 | 1.92 | 0.781 | 1.75 | 0.842 | -0.332 (inactive) |
| CCN1C(C)=C(C(=O)OC)[C@@H](c2ccccc2)N2C(=O)[C@@]3(C(=O)OC)O[C@@]12[C@@H]1C(=O)N(C)C(=O)[C@@H]13 | 1.65 | 0.812 | -0.23 | 0.819 | 0.968 | 0.916 | 0.842 | 0.819 | 1.12 | -0.701 (inactive) |
| COc1cccc([C@@H]2[C@@H](C)CC[C@H]3C(=O)N(C)[C@@H](C(C)C)C(=O)N23)c1 | 0.381 | 0.694 | 1.24 | -0.0271 | 0.388 | 0.348 | 1.68 | 0.915 | 0.168 | -1.56 (inactive) |
| COCC(=C=CC[C@H](O)c1ccc(OCCO)cc1)C[C@H](O)c1ccccn1 | -0.0301 | 0.401 | -0.389 | -0.263 | 0.193 | 0.0116 | 1.92 | 0.233 | -0.32 | -2.45 (inactive) |
| Cc1ccc(S[C@]2(C(=O)NCCN3CCOCC3)CC(=O)N(C3Cc4ccccc4C3)[C@@H]2c2ccc(CO)cc2I)cc1 | 0.0031 | -0.521 | 0.355 | 0.0025 | -1.23 | -1.41 | 1.3 | -1.21 | 1.01 | -0.83 (inactive) |
| COCCOC(=O)N1C(=O)[C@@]2(c3cc(C#CC4=CCCCC4)ccc31)[C@H](C(=O)NC[C@H](O)c1ccccc1)[C@H]1C(=O)O[C@H](c3ccccc3)[C@H](c3ccccc3)N1[C@@H]2c1ccc(OCCO)cc1 | 0.577 | 1.2 | 0.221 | 0.955 | 1.35 | 1.22 | -1.73 | 1.08 | 0.971 | -0.526 (inactive) |
| CCCCCCc1nc(C2CC2)c(C)c2c1[Si](C(C)C)(C(C)C)OC2 | -0.095 | -1.51 | -0.695 | -0.687 | -0.0256 | -0.0723 | -0.451 | -0.238 | -0.982 | -0.441 (inactive) |
| CCC1=C2CN(Cc3ccccc3Br)[C@@H]([C@@H](O)Cc3ccccc3)C2C=CCC1 (stereo not given in full) | 1.23 | 1.13 | 0.172 | 0.455 | 0.651 | 0.209 | -0.7 | 1.25 | 0.291 | -0.852 (inactive) |
| Cc1ccc(S[C@]2(C(=O)O)CC(=O)N(Cc3ccccc3)[C@@H]2c2ccc(CO)cc2)cc1 | -0.846 | 0.0745 | -0.412 | 0.0619 | -0.256 | 0.0167 | 1.31 | -0.532 | 0.0681 | -1.32 (inactive) |
| O=C1O[C@H](c2ccccc2)[C@H](c2ccccc2)N2[C@H]1[C@@H](C(=O)Nc1nc3ccccc3s1)[C@]1(C(=O)Nc3ccc(C#CC4(O)CCCCCC4)cc31)[C@H]2c1ccc(O)cc1 | 1.71 | 1.2 | 0.164 | 1 | 1.29 | 1.31 | -2.35 | 0.666 | 0.856 | -1.27 (inactive) |
| C=C(CCCC)/C(=C/C[C@@H](OC(=O)c1ccncc1)c1cccc(OCCO)c1)c1cc(C(=O)OC)ccc1OC | 0.541 | 1.17 | 0.0708 | 0.939 | 1.12 | 0.627 | 4.97 | 0.959 | 1.09 | -2.22 (inactive) |
| C=CCC(OC(C)=O)[C@@H]1[C@@H](N(Cc2cc3ccccc3o2)C(=O)Cc2ccc(F)cc2)c2cc(OCCCO)ccc2N1C(=O)c1ccc(-c2ccccc2)cc1 (stereo not given in full) | -1.6 | -0.844 | -0.341 | -1.2 | 0.0166 | -0.287 | 2.35 | -0.234 | -0.681 | -1.06 (inactive) |
| CCCC[C@@H]1C[C@H]1[C@@H](NC(=O)c1ccccc1)c1ccccc1C(F)(F)F | 0.412 | 1.22 | 0.826 | 1.03 | 0.243 | -0.113 | 0.294 | -0.826 | 1.17 | 1.31 (inactive) |
